PubChem BioAssay AID2205 (University of Pittsburgh Molecular Library Screening Center, 2009)
Screen size: about 200,000 compounds; about 1,600 (0.8%) were called active.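 How the source made its calls: active means plate Z-score above 3 for both tubulin-high and condensed-nucleus cell shares, with cell loss under 80%, at 10 µM; inactive means the rest, inconclusive results apart.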 The list comes from a sample in which actives are over-represented; it also holds similar structures and randomly drawn compounds.

Assay: microtubule stabilizers in HeLa cells, primary screen, imaging, high-content imaging (AID 2205);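 on % tubulin-high responders: anti alpha tubulin signal scored within the nucleus-defined area of each cell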;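 on toxicity: 0% = mean cell density of plate MIN control wells and 100% = no cells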
Details: HeLa tubulin immunostaining HCS, 24 h, at 10 µM; % Hoechst-high responders: measured here: nuclear condensation Hoechst responders, stronger effect = higher value, share of cells brighter than vehicle mean+2SD; % tubulin-high responders: stronger effect = higher value, share of cells brighter than vehicle mean+2SD; toxicity: measured here: cytotoxicity by cell density

Structure (SMILES)	% Hoechst-high responders	% tubulin-high responders	toxicity
CSc1ccc(/C=N\NC(=O)CC(=O)NC(C)C)cc1	1.95%	3.08% (inactive)	8.56%
CN1CCN(C(=O)/C(=C\c2ccc3c(c2)OCO3)NC(=O)c2cccs2)CC1	1.07%	1.67% (inactive)	6.65%
Cc1ccc(C(=O)NC(=S)Nc2ccccc2C)cc1	1.22%	1.11% (inactive)	8.22%
CSc1ncccc1C(=O)N1CCCC(CCC(=O)NCc2ccccc2F)C1 (stereo unspecified)	1.74%	2.45% (inactive)	3.21%
COc1ccc(/C=C/CN2CCN(Cc3ccc(C)cc3)C(CCO)C2)cc1 (stereo unspecified)	2.01%	6.04% (inactive)	4.33%
O=C(N/N=C/c1c(Cl)[nH]c2ccccc12)c1sc2ccccc2c1Cl	42.8%	18.9% (active)	32.3%
CCn1cc(CN2CCCC(CNS(=O)(=O)Cc3ccccc3)C2)cn1 (stereo unspecified)	2.22%	3.89% (inactive)	8.22%
Cc1ccc(-n2c(SCC(=O)N3c4ccccc4Sc4ccccc43)nnc2-c2ccncc2)cc1	1.48%	4.83% (inactive)	6.63%
Cc1cc(C)c2c(c1)cc(C)c1nnc(SCC(=O)Nc3cc(C)on3)n12	18.1%	40.6% (active)	66.4%
O=C(c1cc(=O)c2ccccc2o1)N1CCN(c2ccccc2)CC1	2.26%	4.68% (inactive)	10.7%
C=CCn1c(SCc2c(C)noc2C)nc2sc3c(c2c1=O)CCC(C)C3 (stereo unspecified)	27.2%	31.2% (active)	44.4%
O=c1oc(-c2ccco2)nc2sc3c(c12)CCCCC3	2.16%	1.31% (inactive)	7.63%
Cc1ccc(CNC(=O)CCNS(=O)(=O)c2ccc(Br)s2)cc1	2.82%	2.88% (inactive)	3.85%
CNC(=S)N/N=C/c1cn(Cc2ccc(C)cc2)c2ccccc12	11.2%	25.5% (active)	51.6%
COc1ccccc1C1SCCN1C(=O)c1ccc([N+](=O)[O-])cc1 (stereo unspecified)	3.5%	3.9% (inactive)	3.11%
CC(C)(O)C#Cc1ncc(C(F)(F)F)cc1Cl	2.46%	3.98% (inactive)	7.29%
COC(=O)CSC1=C(C#N)C(c2ccccc2OC)C(C(=O)OC)C(=O)N1 (stereo unspecified)	1.9%	3.79% (inactive)	6.69%
CCC1=C(C(=O)OC)C(c2cc(OC)ccc2OC)C(C#N)=C(N)O1 (stereo unspecified)	3.6%	3.6% (inactive)	4.77%
COc1ccccc1NC1=NC2(CCCC2)N=C(N)N1	1.77%	2.5% (inactive)	14.7%

Structure (SMILES)	% Hoechst-high responders	% tubulin-high responders	toxicity
Cc1ccc(-c2cc(=O)c3ccc(Cl)cc3[nH]2)cc1	1.34%	2.15% (inactive)	1.49%
COc1ccc(-c2[nH]ncc2CN(C)Cc2c(C)n[nH]c2C)c(OC)c1	1.45%	3.81% (inactive)	16.7%
CCC(=O)Nc1cccc(NC(=O)c2cccnc2)c1	1.83%	4.1% (inactive)	8.32%
COC(=O)c1ccc(CN2CCN(CCCc3ccccc3)C(CCO)C2)cc1 (stereo unspecified)	1.96%	3.41% (inactive)	10.2%
O=C(NN=C1CCC(=NNC(=O)c2cccnc2)CC1)c1cccnc1	2.04%	1.75% (inactive)	6.55%
CC(=O)Nc1ccc(Nc2c3ccccc3nc3ccccc23)cc1	8.03%	12.5% (inactive)	40.3%
CCCCN1C(=O)CCC(C(=O)O)C1c1ccc(OC)cc1 (stereo unspecified)	2.91%	4.23% (inactive)	11.7%
C/C(=N\NC(=O)c1ccccc1C)c1ccc(N2CCOCC2)cc1	0.821%	1.28% (inactive)	5.09%
COc1ccc(C(=O)N2CCc3cc(OC)c(OC)cc3C2c2cccc([N+](=O)[O-])c2)cc1 (stereo unspecified)	33.6%	45.1% (active)	30.8%
COc1ccc(Nc2nc(-c3ccccc3)cs2)cc1	2.53%	3.24% (inactive)	3.05%
O=C(O)CCN(Cc1ccccc1)S(=O)(=O)c1c(Cl)cccc1Cl	1.31%	2.16% (inactive)	1.51%
O=C(COC(=O)c1cc(=O)[nH]c2ccccc12)Nc1nc(-c2cccc(Br)c2)cs1	3.67%	2.11% (inactive)	8.74%
Cc1ccc(S(=O)(=O)C2(S(=O)(=O)c3ccc(C)cc3)CCCC2)cc1	39.1%	36.4% (active)	67.7%
O=c1[nH]c(N2CCN(Cc3ccc4c(c3)OCO4)CC2)nc2c1CCCC2	3.51%	5.89% (inactive)	3.65%
COc1cc2c(cc1O)[C@H](Cc1ccc(Oc3cc(C[C@@H]4NCCc5cc(OC)c(O)cc54)ccc3O)cc1)NCC2	2.73%	2.04% (inactive)	13.6%
CCCOC(=O)c1[nH]c2c(c1C)C(=O)CC(c1cccs1)C2 (stereo unspecified)	49.4%	25.2% (active)	48.6%
O=C(Nc1cccc(F)c1)c1ccc(S(=O)(=O)N2CCCC2)cc1	3.36%	4.55% (inactive)	7.13%
COc1ccc2nc(Nc3nc4ccc(NC(C)=O)cc4s3)sc2c1	3.35%	5.83% (inactive)	4.23%
